Here are results for 109 compounds from PubChem BioAssay AID493085 (Broad Institute, 2011).

SMILES strings stand for the structures. Screen size: about 2,400 compounds; about 360 (15%) were called active. About 5% were inconclusive and are not listed.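 Rule for the calls: active = falling-signal curve with half-maximal concentration at or below ten times the top tested dose; inconclusive = flat fit at 30 to 70% inhibition, or poor fit; inactive = signal rise, flat within 30%, or potency beyond limit.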 Not all results are given here. Results with a measured potency or affinity are listed apart.

A short description of the test: Tet-On RFP internal-standard readout, HSF1 screen, dose response, cell-based, NIH3T3 R4, HSE-GFP and Tet-On RFP, cherry-pick, set 3 (AID 493085).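 Note: cells heat shocked 2 h at 42 °C with doxycycline to induce reporters.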 To be noted: NIH3T3 R4 HSE-GFP/Tet-RFP reporter, fluorescence, 48 h; series mostly up to 19.5 µM.
As for `c1ccc(-c2nn[nH]n2)nc1`, the outcome was inactive.

Regarding `O=C(CCCNC(=O)/C(=C\c1ccccc1F)NC(=O)c1ccccc1)OCc1ccccc1`, the compound was called inactive. The value for `COc1ccccc1NS(=O)(=O)c1ccc(C)c(C(N)=O)c1` was “inactive”; that for `COc1ccc(C)cc1S(=O)(=O)Nc1cc2c3c(c1)CCC(=O)N3CCC2` was “inactive”; that for `CN(C)c1ccc(-c2nc3n(n2)C(c2cccnc2)C2=C(CC(C)(C)CC2=O)N3)cc1` (centres undefined) was “inactive”. The value for `CCCn1c2ccccc2c2nnc(SCc3[nH]c(=O)[nH]c3C(=O)CCCCC(=O)OCC)nc21` was “inactive”; that for `CC(=O)NC(c1ccc(C)cc1)c1cc(Cl)c2cccnc2c1O` (centres undefined) was “inactive”; that for `Cc1cccc(NCc2ccc(O)c3ncccc23)c1C` was “inactive”. In the case of `Oc1c(CN2CCOCC2)cc(COCc2ccccc2)c2cccnc12`, the compound was classed as inactive. The value for `Cn1ncc([N+](=O)[O-])c1C(=O)Nc1ccccc1Cl` was “inactive”; that for `CCN1C(=O)C(CC(=O)Nc2ccc(OC)cc2)N(Cc2ccc3c(c2)OCO3)C1=S` (centres undefined) was “inactive”. To `Cc1cc(N=Nc2ccc(Cl)cc2)cc(CN2CCCC2)c1O` belongs “inactive”.

Take `COc1ccc(C(=O)NC(=S)N2CCNC(=O)C2CC(=O)OC(C)C)cc1` (centres undefined): the compound was called inactive. Turning to `CCOC(=O)c1c(C)[nH]c(C(=O)COC(=O)C2=NNC(=O)CC2)c1C`, the call was inactive. The value for `O=C(O)c1cc(S(=O)(=O)N(Cc2ccccc2)c2ccccc2Cl)ccc1Cl` was “inactive”; that for `O=C(Nc1cccnc1)c1coc(=O)c2ccccc12` was “inactive”; that for `CC(C)c1ccc(NC2(C#N)C(=O)Nc3ccccc32)cc1` (centres undefined) was “inactive”. For the compound `O=C1SCC(c2ccccc2)=NN1Cc1ccccc1`, the result was inactive. To `CCOc1ccc(-n2c(O)c(/C=N/Nc3nnc(C)c(=O)[nH]3)c3ccccc3c2=O)cc1` belongs “inactive”; to `CCOc1ccc(NCc2nnc(SCC(=O)Nc3cc(C)on3)n2-c2ccc(OC)cc2)cc1`, “inactive”; to `CCOC(=O)c1cccc(NC(=O)CCS(=O)(=O)c2ccc(Br)s2)c1`, “inactive”. To `CC(OC(=O)CN1C(=O)c2ccccc2C1=O)C(=O)NC1CCCCC1C` (centres undefined) belongs “inactive”; to `COC1CCCN(C(=O)c2ccc(OC3CCN(CCc4ccccc4)CC3)cc2)C1` (centres undefined), “inactive”. With `O=C(CCN1C(=O)/C(=C/c2ccc(F)cc2)SC1=S)NCCCn1ccnc1`, the compound was classed as inactive. To `Cn1nc(N)c2c(-c3ccccc3)c(C#N)c(N)nc21` belongs “inactive”; to `Cc1c(NC(=O)C2CC(c3ccc(F)cc3)=NO2)c(=O)n(-c2ccccc2)n1C` (centres undefined), “inactive”; to `Cc1ccc(N=C2NC(=O)/C(=C\c3cccs3)S2)cc1C`, “inactive”.

Regarding `O=C(NCc1ccccc1C(F)(F)F)C12CN(Cc3ccccc3)CC1C(c1ccc([N+](=O)[O-])cc1)=NO2` (centres undefined), the compound was called inactive. With `COc1ccc(CNC(=O)CCCNC(=O)c2ccc(Cl)cc2)cc1OC`, the compound was classed as inactive. To `COC(=O)c1cc(S(=O)(=O)NCc2ccc(F)cc2)cn1C` belongs “inactive”. The value for `Cc1ccc(C(=O)O/N=C(\N)c2ccccn2)c(C)c1` was “inactive”; that for `CC(C)(C)C(=O)Nc1ccc(-c2cc3cc(Cl)ccc3o2)cc1` was “inactive”; that for `CCS(=O)(=O)c1ncc(Cl)c(C(=O)Nc2ccc(C)cc2)n1` was “inactive”.

Regarding `CC1CCN(S(=O)(=O)c2ccc(C(=O)Nc3nnc(-c4ccccn4)o3)cc2)CC1`, the compound was called inactive. The value for `CN1CCN(S(=O)(=O)c2ccc(Oc3ccc(F)c(Cl)c3)nc2)CC1` was “inactive”; that for `CCc1ccc(OC(C)C(=O)N(Cc2ccco2)C2CCS(=O)(=O)C2)cc1` (centres undefined) was “inactive”. The value for `Cc1ncc([N+](=O)[O-])n1CC(=O)Nc1ccc(F)cc1` was “inactive”; that for `O=C(Cn1nc(-c2ccc(Cl)cc2)ccc1=O)NCC1CCCO1` (centres undefined) was “inactive”; that for `Cc1cc(Nc2cccc(Cl)c2)nc(-c2ccccc2O)n1` was “inactive”. Take `O=C(O)c1cccc(Nc2ccnc(Nc3cccc(C(=O)O)c3)n2)c1`: the result was inactive. The value for `CCOc1cc(CNCC2CCCN2CC)cc(Cl)c1OC` (centres undefined) was “inactive”; that for `COc1ccc(-c2cn(-c3ccccc3)nc2CO)cc1` was “inactive”; that for `Cn1ccnc1C1CCCCN1C(=O)c1cc(COc2ccc(F)cc2Cl)on1` (centres undefined) was “inactive”. On to `Cc1cc(=O)n2[nH]c(=O)c(N=Nc3ccccc3)c2[nH]1`, for which the compound was called inactive.

In the case of `CN(C)c1ccc(C(=S)Nc2ccccc2)cc1`, the result was inactive. On to `CN(C)c1ccc(/C=N/NC(=O)C2COc3ccccc3O2)o1` (centres undefined), for which the outcome was inactive. To `Cc1ccc(Cl)cc1NC(=O)C1COc2ccccc2O1` (centres undefined) belongs “inactive”; to `Cc1ccc(O)c(/C=N/NC(=O)CN2CCCC2)c1`, “inactive”. The value for `NCCCC[C@@H](C(=O)N1CCNCC1)n1cc([C@@H](N)CO)nn1` was “inactive”; that for `COc1ccc(OC)c(C(=O)c2ccc(C(=O)O)cc2)c1` was “inactive”.

`COc1ccc(C(=O)c2c[nH]cc2-c2ccccc2)cc1`: the compound was called inactive. In the case of `Cc1cn2c(nc(=O)c3cccnc32)s1`, the compound was classed as inactive. To `Cc1ccc(S(=O)(=O)N2CCC(C)CC2)cc1[N+](=O)[O-]` belongs “inactive”; to `COc1ccc(C(=O)N/C(=C\c2cccs2)c2nc3ccccc3[nH]2)cc1OC`, “inactive”; to `Cn1c(N2CCOCC2)nc(-c2ccccc2)c1-c1ccccc1`, “inactive”. The value for `C=CCc1c(C)nc2c(-c3ccccc3)cnn2c1N1CCOCC1` was “inactive”; that for `C=CCn1c(C)cc(C(=O)COC(=O)CNC(=O)c2ccccc2)c1C` was “inactive”; that for `CNC(=O)COC(=O)c1ccccc1C(=O)c1ccc(Cl)c([N+](=O)[O-])c1` was “inactive”.

Consider `O=C(COC(=O)c1cc[n+]([O-])cc1)Nc1cccc(Cl)c1Cl`, for which the compound was classed as inactive.

For `CC(C)(C)c1ccc(/C=C(\C#N)C(=O)Nc2ccccn2)cc1`, the compound was classed as inactive.

For `COc1cc(C(C(=O)NCc2ccccc2)N(Cc2ccco2)C(=O)c2cnccn2)cc(OC)c1OC` (centres undefined), the call was inactive. The value for `COc1ccc2cc3c(N)nn(C(=O)Cc4c[nH]c5ccccc45)c3nc2c1` was “inactive”; that for `CSc1cccc(NC(=S)N2CCC(N(C)C3CCCC3)CC2)c1` was “inactive”; that for `CS(=O)(=O)c1ccc(NC(=O)c2ccc3c(c2)S(=O)(=O)N=C2CCCCCN23)cc1` was “inactive”. To `Cc1cccc(N(Cc2ccccc2)C(=O)CCl)c1` belongs “inactive”. To `CCN(C(=O)COC(=O)/C=C/c1ccccc1)C1CCCCC1` belongs “inactive”. As for `COc1ccccc1NC(=O)[C@H](COCc1ccccc1)NC(=O)OC(C)(C)C`, the outcome was inactive.

On to `CCn1c(SCC(=O)N(C)C2CCS(=O)(=O)C2)nnc1-c1cccs1` (centres undefined), for which the outcome was inactive. To `CN(C(=O)CCNC(=O)Cn1cnc2ccccc2c1=O)c1ccccc1F` belongs “inactive”; to `CSc1ccccc1NC(=O)C1=CC(c2ccc(C)cc2)=NS(=O)(=O)N1C`, “inactive”; to `CCOc1ccc(NC(=S)Nc2ccc(OC(F)(F)F)cc2)cc1`, “inactive”.

For `Cc1[nH]c(=O)c(C#N)cc1-c1csc(-c2ccccc2)n1`, the outcome was inactive. `COC(=O)CCC(=O)NNC(=O)c1cccc(Br)c1`: the result was inactive. The value for `COc1ccccc1CCC(=O)OCC(=O)Nc1cccc(S(=O)(=O)N2CCOCC2)c1` was “inactive”; that for `CCOC(=O)C1=C(C)N(CCC(=O)O)C(=O)NC1c1ccccc1Cl` (centres undefined) was “inactive”. As to `COc1ccc(/C=C(\C#N)C(=O)Nc2cc(C)c(Cl)cc2OC)cc1O`, the compound was called inactive. `CSc1nccn1C(=O)c1ccccc1[N+](=O)[O-]`: the call was inactive.

On to `Cc1ccc(-n2cc(C(=O)c3ccccc3O)cn2)cc1`, for which the outcome was inactive. Turning to `O=C(CSc1nc2ccccc2s1)N/N=C/c1ccccc1C(=O)O`, the call was inactive.

With `CC(C)c1ccccc1-n1c(-c2cccnc2)n[nH]c1=S`, the compound was called inactive. The value for `COc1ccccc1NC(=O)Cn1c(=O)c(N(C)C)c(N)n(C)c1=O` was “inactive”; that for `COCCn1c(=O)[nH]c2cc(C(=O)NC3CCCCCC3)ccc2c1=O` was “inactive”; that for `COc1cccc(NC(=O)CCSc2nnc3scc(-c4ccccc4)n23)c1` was “inactive”. Regarding `CCCC(NC(=O)COc1cc2c(c3oc(=O)cc(C)c13)CCC(C)(C)O2)C(=O)O` (centres undefined), the outcome was inactive. To `CC(C(=O)NC1CC(C)(C)NC(C)(C)C1)c1ccc([N+](=O)[O-])cc1` (centres undefined) belongs “inactive”. To `CC(=O)c1cccc(NC(=O)CN2C(=O)c3ccccc3C2=O)c1` belongs “inactive”; to `CCOc1ccc(/C=N/NC(=O)c2ccc(Cn3cc([N+](=O)[O-])cn3)o2)cc1`, “inactive”; to `NC(=S)N/N=C1\CC(n2nnnc2-c2ccccc2Cl)C2COC1O2` (centres undefined), “inactive”. To `COc1ccc(/C=N/Nc2nc(C)cc(=O)[nH]2)cc1OC` belongs “inactive”; to `COc1ccc(-c2nc(CNS(=O)(=O)c3ccc(OC)c(OC)c3)cs2)cc1`, “inactive”; to `Cc1cccc(N2CCN(Cc3nc(-c4ccccc4Cl)oc3C)CC2)n1`, “inactive”. With `Oc1ccc(Br)cc1/C=N/Nc1ccccn1`, the outcome was inactive. To `O=C(N/N=C/c1ccccn1)c1ccc([N+](=O)[O-])cc1` belongs “inactive”; to `CCOC(=O)C[n+]1c(C)csc1C`, “inactive”; to `CCOc1ccc(NC(=O)C(C)NS(=O)(=O)c2ccc(NC(C)=O)cc2)cc1` (centres undefined), “inactive”. To `Cc1ccc(Cn2c(Sc3ncccn3)nc3c2c(=O)[nH]c(=O)n3C)cc1` belongs “inactive”. Regarding `Cc1nccn1Cc1cccc2ccccc12`, the outcome was inactive. The value for `CC(=O)NCCNC(=O)c1ccc(CSc2nc3ccccc3s2)cc1` was “inactive”; that for `Cc1cc(=O)[nH]c2c1c(=O)[nH]n2C1CC(C)N(C)CC1C` (centres undefined) was “inactive”. To `C=CCOCCN(CCOCC=C)C1=NS(=O)(=O)c2ccccc21` belongs “inactive”; to `Cc1cc(OCC(=O)NCCc2ccc(S(N)(=O)=O)cc2)c2c(C)cc(=O)oc2c1`, “inactive”; to `NS(=O)(=O)c1ccc(CCNCC#Cc2ccccc2)cc1`, “inactive”.

Regarding `CCn1cc(C(=O)NCCCN2CC(C)CC(C)C2)c(=O)c2cc(S(=O)(=O)N(C)C)ccc21` (centres undefined), the outcome was inactive. To `O=C(N1CCOCC1)C12CCC3CC(CC(C3)C1)C2` belongs “inactive”.

Consider `CCCS(=O)(=O)c1cnc(C2COc3ccccc3O2)nc1N` (centres undefined), for which the result was inactive. The value for `C=CCn1c(C)nnc1SCC(=O)Nc1nc(C)c(C(=O)N(C)C)s1` was “inactive”; that for `O=C1CC(N2CCCCC2)C(=O)N1c1ccccc1` (centres undefined) was “inactive”.

For the compound `Cc1ccc(-n2nc3c(=O)n(CCCC(=O)N4CCC(C(N)=O)CC4)nc(C)c3c2C)cc1`, the call was inactive. Take `O=S(=O)(Nc1ccc2c(c1)OCCO2)c1cccs1`: the result was inactive.
